Screening results: PubChem, Sanford-Burnham Center for Chemical Genomics
tim23-1 inh – growth inhibitors of tim23-1 mutant yeast, primary screen, luminescence, uHTS; 330,000 tested, 1.3% active; inhibition, % at 20 µM; S. cerevisiae tim23-1 growth, BacTiter-Glo luminescence, 24 h; AID 463212, 2010;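 active = growth inhibition of the mutant yeast at or above 50%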;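 note: temperature-sensitive mutant grown at 25 °C; plate controls were DMSO-treated mutant yeast for no effect and medium wells lacking yeast for full effect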
tim10-1 inh – growth inhibitors of tim10-1 mutant yeast, primary screen, luminescence, uHTS; 330,000 tested, 2.2% active; inhibition, % at 20 µM; S. cerevisiae tim10-1 ts strain growth, BacTiter-Glo, 24 h;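 active = inhibition of at least 40%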;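 note: mutant grown at 25 °C; 0% = DMSO wells with yeast and 100% = wells holding no yeast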
NALP1 inh – NALP1 inflammasome inhibitors in reconstituted yeast, colorimetric, S. cerevisiae, triplicate retest; S. cerevisiae NALP1/ASC/caspase-1 growth, X-gal OD620, 72 h; inhibition, % at 10 µM; 280,000 tested, 0.61% active; in the data active = inhibition mostly above about 24%, no sharp cut-off; inactive = mostly below about 32%
NLRP3 yeast inh – NALP3 inflammasome inhibitors in reconstituted yeast, primary screen, luminescence, uHTS | Yeast reconstituted NLRP3/ASC/caspase-1, beta-gal luminescence, 24 h | inhibition, % at 10 µM | 330,000 tested, 0.39% active;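 active = inhibition of 50% or more; inactive = inhibition below 50%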;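 note: plate controls were induced DMSO wells for no effect and uninduced yeast grown without galactose for full effect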
TIM10 inh – growth inhibitors of isogenic TIM10 control yeast, primary screen, counter-screen for tim10-1 yeast inhibitor project, luminescence, uHTS | S. cerevisiae TIM10 strain growth, BacTiter-Glo luminescence, 24 h | inhibition, % at 10 µM | 330,000 tested, 1.4% active | AID 463195, 2010;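 active = inhibition of 40% or more at the single tested concentration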;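 note: wild-type TIM10 isogenic control strain grown at permissive 25 °C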
tim10-1 confirm – growth inhibitors of tim10-1 mutant yeast, confirmation, single concentration, luminescence, S. cerevisiae. inhibition, % at 20 µM. S. cerevisiae tim10-1 ts strain growth, BacTiter-Glo, 24 h. AID 463213, 2010. 7,400 tested, 56% active. shares compounds with tim10-1 inh;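 active = inhibition of yeast growth at or above a set limit in either of two repeat tests at 20 µM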;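 note: tim10-1 mutant grown at permissive 25 °C to find synthetic lethal compounds; 0% = DMSO yeast wells and 100% = medium wells without yeast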
tim10 confirm – growth inhibitors of wild-type TIM10 yeast, confirmation, counter-screen for tim10-1 synthetic lethality project, single concentration, luminescence, S. cerevisiae | shares compounds with TIM10 inh | AID 463215, 2010 | S. cerevisiae tim10 strain growth, BacTiter-Glo luminescence, 24 h | 4,600 tested, 63% active | inhibition, % at 10 µM;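 active = inhibition of yeast growth at or above a set limit in either of two replicates at 10 µM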;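 note: this counterscreen used the strain with wild-type TIM10; 0% = yeast with DMSO and 100% = medium wells lacking yeast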
* = called active by the depositor; . = no result given. Most compounds without a hit are left out; they make up all but 4% or so of the library.

SMILES | tim23-1 inh | tim10-1 inh | NALP1 inh | NLRP3 yeast inh | TIM10 inh | tim10-1 confirm | tim10 confirm
Oc1ccccc1CN1CCN(C(O)(c2ccccc2)c2ccccc2)CC1 | 28 | 16 | 22 | 28 | 43* | . | 52*
CCOC(=O)C1(CCCc2ccccc2)CCN(C(=O)CCc2cnn(C)c2)CC1 | 39 | 53* | -5 | 3 | 43* | 41* | 31
Cc1cccc(OCC(=O)NCCNC(=O)c2ccco2)c1 | 13 | -14 | 27 | 21 | 7 | . | .
COc1cccc(NC(=O)c2ccccc2F)c1 | 24 | -19 | . | 19 | 2 | . | .
COc1ccccc1Nc1nc(Cl)c(C=O)s1 | 39 | 37 | 19 | 5 | 36 | . | .
Nc1c2c(nn1-c1ccccc1)CCC2 | -4 | -14 | 14 | 27 | 7 | . | .
O=C(Oc1cccc2cccnc12)c1ccco1 | 8 | -7 | -18 | -10 | 7 | . | .
O=C(Nc1ccc(Cl)cn1)c1cc2c(s1)-c1ccccc1OC2 | 12 | 9 | -2 | 23 | 8 | . | .
Cc1nn(-c2ccc(F)cc2)c(C)c1NS(=O)(=O)c1ccc(Cl)cc1 | 48 | 48* | 19 | 6 | 51* | 40* | 22
C=CCSc1nc2ccccc2n1C(=O)/C=C/c1cc(OC)c(OC)c(OC)c1 | 44 | 45* | 4 | 42 | 43* | 49* | 41*
COc1ccc(C(=O)Nc2ccc(S(=O)(=O)N3CCCCC3)cc2)cc1 | 43 | 48* | 4 | 13 | 61* | 64* | 62*
Cc1nnc(Nc2ccccn2)c2ccccc12 | 46 | 66* | 5 | 32 | 85* | 71* | 83*
COc1ccc(S(=O)(=O)n2nc(-c3cc(OC)c(OC)c(OC)c3)cc2N)cc1OC | 10 | 12 | -37 | 23 | 4 | . | .
COc1ccccc1-n1c(SCC(=O)NC2CC2)nc2ccccc2c1=O | 13 | 6 | . | 2 | 2 | . | .
Oc1ccc(C2Nc3cccc4cccc(c34)N2)c(O)c1 | 29 | 42* | 4 | 19 | 41* | 44* | 38*
Cc1cccc(/C=C/C(=O)c2ccc([N+](=O)[O-])o2)c1 | 45 | 53* | . | 34 | 89* | 7 | 98*
O=C1CC(N2CCC(c3nc4ccccc4o3)CC2)C(=O)N1c1cc(Cl)cc(Cl)c1 (stereo not given) | 33 | 41* | -18 | 17 | 41* | 12 | 22
O=C(Nc1cccc(C(F)(F)F)c1)c1cccnc1NCCc1ccccc1 | 40 | 44* | 17 | 12 | 43* | 30* | -5
O=C(N/N=C/c1coc2ccccc2c1=O)c1ccccc1 | 22 | 1 | -9 | 1 | 19 | . | .
O=C(Cn1c(CO)nc2ccccc21)NC1CCCCCC1 | 7 | 10 | 7 | 7 | 10 | . | .
CC(C)c1onc(C(=O)NCCc2ccccc2)c1[N+](=O)[O-] | 3 | 10 | 5 | 11 | -9 | . | .
COc1cc2c(cc1OC)C(c1ccc(-c3ccccc3Cl)o1)=NCC2 | 49 | 46* | 25 | 28 | 46* | 40* | 47*
COc1cc(/C=N/NC(=O)c2ccc([N+](=O)[O-])cc2Cl)cc(Br)c1O | 2 | -3 | 22 | 12 | -3 | . | .
COc1ccc(CCN(C)C(=O)COc2cccc(-n3cnnn3)c2)cc1OC | -10 | -2 | . | 11 | -5 | . | .
CCOC(=O)Cc1csc(Nc2ccc(Cl)cc2)n1 | 40 | 52* | 5 | -52 | 48* | 41* | 36*
